In PubChem BioAssay (NCI):
This is part of a sample that, as a whole, favours compounds with a hit. Of some 83,000 tested, about 20% had one in any assay.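 Method: cells in 96-well plates; compound added at one concentration; 48 h incubation; percent growth measured; values under 10 scored active.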 Activity calls are given as the source filed them.

What was measured:
Test in all cases: NCI-60 one-dose screen, 48 h (100 = growth as untreated, 0 = no growth, -100 = all killed)
Conditions in all cases: 10 µM unless noted
[1] = system: MOLT-4 leukemia
[2] = system: SR leukemia
[3] = system: RPMI-8226 leukemia
[4] = system: OVCAR-8 ovarian
[5] = system: OVCAR-5 ovarian
[6] = system: OVCAR-4 ovarian
[7] = system: SK-OV-3 ovarian
[8] = system: IGROV1 ovarian
[9] = system: OVCAR-3 ovarian
[10] = system: HS 578T breast
[11] = system: NCI/ADR-RES ovarian
[12] = system: T-47D breast
[13] = system: BT-549 breast
[14] = system: MDA-MB-435 melanoma
[15] = system: SW-620 colon
[16] = system: MCF7 breast
[17] = system: HCC-2998 colon
[18] = system: KM12 colon
[19] = system: HCT-116 colon

Measured: growth

CCN(CC)CCn1c(=O)n(C)c2ccccc21
inactive: [1] 104% | [2] 99.3% | [3] 113% | [4] 101% | [5] 117% | [6] 109% | [7] 106% | [8] 109% | [9] 106% | [10] 95.5% | [11] 101% | [12] 109% | [13] 124% | [14] 105% | [15] 105% | [16] 102% | [17] 101% | [18] 99.8%

Cc1cc2c(cc1-c1ccnc(/C=C/C(=O)O)c1)C(C)(C)CCC2(C)C
inactive: [1] 91.9% | [2] 77.9% | [3] 41.4% | [4] 79% | [5] 100% | [6] 104% | [7] 98.1% | [8] 100% | [9] 82.8% | [10] 59.6% | [11] 87.8% | [12] 92.4% | [13] 64.5% | [14] 92.5% | [15] 95.9% | [16] 56% | [19] 75.1% | [17] 103% | [18] 86.3%

CCOP(=O)(OCC)C(=O)N(CC)CC
inactive: [1] 114% | [2] 91.2% | [3] 89.2% | [4] 96.1% | [5] 111% | [6] 96.5% | [7] 104% | [8] 112% | [9] 109% | [10] 101% | [11] 102% | [12] 96.3% | [13] 95.1% | [14] 97.8% | [15] 99.6% | [16] 95.2% | [19] 104% | [18] 98.2%

CC12CCC3C(CCC4CC(O)CCC43C)C1CCC2=O (centres undefined)
inactive: [1] 83.1% | [2] 86.1% | [3] 100% | [4] 99.9% | [5] 91.7% | [6] 108% | [7] 126% | [8] 38.9% | [9] 100% | [10] 81.9% | [11] 163% | [12] 113% | [13] 113% | [14] 97.7% | [15] 109% | [16] 116% | [19] 88.6% | [17] 99.2% | [18] 98.9%

c1ccc2c(c1)O[As](O[As]1Oc3ccccc3O1)O2
inactive: [1] 19.2% | [4] 23.3% | [5] 40.6% | [6] 40.3% | [7] 75.6% | [9] 14.2% | [10] 38.8% | [11] 50.1% | [12] 14.3% | [13] 17.6% | [14] 41.2% | [15] 25.5% | [16] 12.7% | [19] 43.1% | [18] 69.8%
active: [2] 2.68% | [3] -14.9% | [8] 6.22%

COc1ccc2c(c1)c(-c1nc(-c3c[nH]c4ncccc34)cs1)cn2CCCCN1CCOCC1
inactive: [4] 55.6% | [5] 58.3% | [6] 50.8% | [7] 78.2% | [8] 36.1% | [9] 58.3% | [10] 44.8% | [11] 63.3% | [12] 48% | [13] 84.2% | [16] 18.1% | [19] 32.5% | [17] 26.7% | [18] 16.4%
active: [1] -21% | [2] -17.5% | [3] -5.6% | [14] -59% | [15] -63%

O=c1[nH]c(=O)[nH]c(=O)[nH]1
inactive: [1] 80.8% | [2] 104% | [3] 60.1% | [4] 106% | [5] 103% | [6] 119% | [7] 110% | [8] 68.2% | [9] 119% | [10] 95.7% | [11] 102% | [12] 102% | [13] 145% | [14] 114% | [15] 108% | [16] 97.1% | [19] 97.2% | [18] 107%
